Reference: PubChem BioAssay (EPA / NIEHS)
The source made the active and inactive calls. The calls were made as follows: active = hit-call score of the fitted dose curve at least 0.9, where 1 is the maximum; inactive = score below 0.9.

Legend:
Settings in all cases: mRNA level, 48 h; actives raise or lower the signal
[1] = read-out: HGF (gene 3082); assay: LTEA_HepaRG_HGF: Life Technologies and Expression Analysis (LTEA) Assay for Hepatocyte Growth Facto (HGF) using HepaRG (AID 2283505)
Outline: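 Read-out is HGF transcript level by qRT-PCR, normalized to three housekeeping genes, fitted bidirectionally against 0.5% DMSO vehicle. Human HepaRG cells received test chemicals for 48 h at up to 100 uM.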

[2] = read-out: Insulin Like Growth Factor 1 (IGF1), IGF1 (gene 3479); assay: LTEA_HepaRG_IGF1: Life Technologies and Expression Analysis (LTEA) Assay for Insulin Like Growth Factor 1 (IGF1) using HepaRG (AID 2283506)
Outline: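 Cells are thawed, plated and cultured 48 h, then exposed in duplicate to chemical (highest 100 uM, half-log steps, 0.5% DMSO) for another 48 h. Total RNA is analysed by Fluidigm qRT-PCR for IGF1 expression relative to vehicle.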

[3] = read-out: Intercellular Adhesion Molecule 1 (ICAM1), ICAM1 (gene 3383); assay: LTEA_HepaRG_ICAM1: Life Technologies and Expression Analysis (LTEA) Assay for Intercellular Adhesion Molecule 1 (ICAM1) using HepaRG (AID 2283507)
Outline: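 Readout is qRT-PCR mRNA level, normalized to three housekeeping genes and fitted bidirectionally against 0.5% DMSO vehicle. Human HepaRG cultures received compound for 48 h, top concentration 100 uM with half-log dilutions.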

[4] = read-out: Insulin-like growth factor-binding protein 1 (IGFBP1), IGFBP1 (gene 3484); assay: LTEA_HepaRG_IGFBP1: Life Technologies and Expression Analysis (LTEA) Assay for Insulin-like growth factor-binding protein 1 (IGFBP1) using HepaRG (AID 2283508)
Outline: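 Thawed HepaRG cells are plated for 48 h, switched to serum-free induction medium, then dosed in duplicate for another 48 h (100 uM top, half-log steps). Lysates in RLT go to qRT-PCR, and gain or loss of signal is fitted relative to vehicle.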

[5] = read-out: Interleukin 6 (IL6), IL6 (gene 3569); assay: LTEA_HepaRG_IL6: Life Technologies and Expression Analysis (LTEA) Assay for Interleukin 6 (IL6) using HepaRG (AID 2283509)
Outline: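 Changes in IL6 mRNA, up or down relative to 0.5% DMSO controls, were derived from concentration-response curves in human HepaRG cells treated for 48 h at up to 100 uM, with ACTB, GAPDH and POLR2A as normalizers.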

[6] = read-out: Interleukin 6 Receptor (IL6R), IL6R (gene 3570); assay: LTEA_HepaRG_IL6R: Life Technologies and Expression Analysis (LTEA) Assay for Interleukin 6 Receptor (IL6R) using HepaRG (AID 2283510)
Outline: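 Cells were thawed, plated and cultured 48 h, then medium was changed to serum-free induction medium. Chemicals were added in duplicate (100 uM top, half-log steps, 0.5% DMSO) for 48 h. Lysates were analyzed by qRT-PCR for IL6R expression.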

[7] = read-out: Potassium channel subfamily K member 1 (KCNK1), KCNK1 (gene 3775); assay: LTEA_HepaRG_KCNK1: Life Technologies and Expression Analysis (LTEA) Assay for Potassium channel subfamily K member 1 (KCNK1) using HepaRG (AID 2283511)
Outline: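 Human HepaRG cultures receive test chemicals for 48 h in 0.5% DMSO, top concentration 100 uM with half-log dilutions. Induction or suppression of KCNK1 mRNA relative to DMSO is derived by bidirectional fitting of qRT-PCR data.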

[8] = read-out: Keratin 19 (KRT19), KRT19 (gene 3880); assay: LTEA_HepaRG_KRT19: Life Technologies and Expression Analysis (LTEA) Assay for Keratin 19 (KRT19) using HepaRG (AID 2283512)
Outline: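 KRT19 transcript levels, measured by Fluidigm qRT-PCR against three housekeeping genes, are fitted for gain or loss of signal relative to DMSO. Human HepaRG cells receive test chemicals (top 100 uM, half-log steps, 0.5% DMSO) for 48 hours.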

[9] = read-out: JUN Transcription Factor, JUN (gene 3725); assay: LTEA_HepaRG_JUN: Life Technologies and Expression Analysis (LTEA) Assay for JUN Transcription Factor using HepaRG (AID 2283513)
Outline: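 Read-out is JUN transcript level by TaqMan qRT-PCR, normalized to ACTB, GAPDH and POLR2A, after 48 h chemical treatment of HepaRG cells. Concentration-response spanned eight half-log points up to 100 uM in 0.5% DMSO.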

[10] = read-out: Lipase C (LIPC), LIPC (gene 3990); assay: LTEA_HepaRG_LIPC: Life Technologies and Expression Analysis (LTEA) Assay for Lipase C (LIPC) using HepaRG (AID 2283514)
Outline: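 In this multiplexed gene-expression screen, human HepaRG cultures received test chemicals for 48 h across eight concentrations with 100 uM highest, in duplicate. Values reflect LIPC mRNA induction or suppression versus DMSO vehicle, from normalized qRT-PCR.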

[11] = read-out: MicroRNA 122 (MIR122), gene 406906; assay: LTEA_HepaRG_MIR122: Life Technologies and Expression Analysis (LTEA) Assay for MicroRNA 122 (MIR122) using HepaRG (AID 2283516); also: the transcript read is the microRNA miR-122
Outline: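 Human liver HepaRG cultures receive test chemicals for 48 h at eight half-log concentrations from 100 uM. Expression is quantified by qRT-PCR with ACTB/GAPDH/POLR2A normalization and fitted bidirectionally against 0.5% DMSO.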

[12] = read-out: matrix metalloproteinase-10 (MMP10), MMP10 (gene 4319); assay: LTEA_HepaRG_MMP10: Life Technologies and Expression Analysis (LTEA) Assay for matrix metalloproteinase-10 (MMP10) using HepaRG (AID 2283517)
Outline: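 In differentiated HepaRG cultures kept in 0.5% DMSO, test chemicals act for 48 h over an eight-point range with a top dose of 100 uM. Expression is then quantified by TaqMan RT-PCR against ACTB, GAPDH and POLR2A.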

[13] = read-out: MYC, MYC (gene 4609); assay: LTEA_HepaRG_MYC: Life Technologies and Expression Analysis (LTEA) Assay for MYC using HepaRG (AID 2283518)
Outline: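 HepaRG, ~100,000 cells/well, collagen I; 48 h plating; serum-free induction medium; 48 h dosing, duplicate, 100 uM top, half-log, 0.5% DMSO; total RNA → qRT-PCR MYC; gain/loss fit vs DMSO.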

[14] = read-out: matrix metalloproteinase-3 (MMP3), MMP3 (gene 4314); assay: LTEA_HepaRG_MMP3: Life Technologies and Expression Analysis (LTEA) Assay for matrix metalloproteinase-3 (MMP3) using HepaRG (AID 2283519)
Outline: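 Human liver HepaRG cultures received chemicals (top concentration 100 uM, 0.5% DMSO) for 48 h in duplicate. MMP3 mRNA induction or loss was then assessed via TaqMan qRT-PCR with housekeeping-gene normalisation.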

[15] = read-out: Paternally Expressed 10 (PEG10), PEG10 (gene 23089); assay: LTEA_HepaRG_PEG10: Life Technologies and Expression Analysis (LTEA) Assay for Paternally Expressed 10 (PEG10) using HepaRG (AID 2283520);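 as to AC50: differentiated HepaRG human liver cells in serum-free induction medium with 0.5% DMSO; PEG10 transcript by qRT-PCR normalised to ACTB GAPDH and POLR2A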
Outline: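 Human HepaRG cultures are dosed for 48 h across an eight-point half-log series starting at 100 uM, with 0.5% DMSO as vehicle and baseline. Gain or loss of PEG10 transcript is measured by qRT-PCR and fitted in both directions.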

[16] = read-out: Nuclear factor NF-kappa-B p105 subunit (Homo sapiens) (UniProt P19838); assay: LTEA_HepaRG_NFKB1: Life Technologies and Expression Analysis (LTEA) Assay for Nuclear Factor Kappa B Subunit 1 (NFKB1) using HepaRG (AID 2283521);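 also: differentiated human HepaRG liver cells in serum-free induction medium; TaqMan qRT-PCR transcript normalised to ACTB GAPDH and POLR2A housekeeping genes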
Outline: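 Human HepaRG cells receive eight half-log concentrations, highest 100 uM, for 48 h. NFKB1 expression is then quantified by qRT-PCR and analysed for up- or down-regulation relative to 0.5% DMSO vehicle.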

[17] = read-out: Protein phosphatase 2A (PPP2R4), PTPA (gene 5524); assay: LTEA_HepaRG_PPP2R4: Life Technologies and Expression Analysis (LTEA) Assay for Protein phosphatase 2A (PPP2R4) using HepaRG (AID 2283522)
Outline: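 Cells were plated, cultured 48 h, switched to serum-free induction medium, then dosed for 48 h (8 points, max 100 uM, 0.5% DMSO). RNA was isolated and PPP2R4 expression measured by TaqMan qRT-PCR.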

[18] = read-out: Phosphatase and tensin (PTEN), PTEN (gene 5728); assay: LTEA_HepaRG_PTEN: Life Technologies and Expression Analysis (LTEA) Assay for Phosphatase and tensin (PTEN) using HepaRG (AID 2283523)
Outline: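 Expression of PTEN is quantified in the human liver line HepaRG following two days of dosing (top concentration 100 uM, half-log dilutions, 0.5% DMSO). Values derive from bidirectional curve fitting relative to DMSO controls.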

[19] = read-out: solute carrier (SLC22A1), SLC22A1 (gene 6580); assay: LTEA_HepaRG_SLC22A1: Life Technologies and Expression Analysis (LTEA) Assay for solute carrier (SLC22A1) using HepaRG (AID 2283524);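 as to AC50: differentiated human HepaRG liver cells in serum-free induction medium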
Outline: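 Transcript induction or suppression of SLC22A1 in human HepaRG cultures is scored after 48 h chemical treatment, with DMSO (0.5%) as baseline for bidirectional fitting. Concentrations span eight half-log points topping at 100 uM.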

[20] = read-out: Lipoprotein lipase (LPL), LPL (gene 4023); assay: LTEA_HepaRG_LPL: Life Technologies and Expression Analysis (LTEA) Assay for Lipoprotein lipase (LPL) using HepaRG (AID 2283515)
Outline: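 Concentration-response testing used half-log steps from 100 uM in 0.5% DMSO on human HepaRG cells, 48 h, duplicate wells. Phenobarbital 1 mM served as induction control; LPL mRNA was normalized to ACTB, GAPDH, POLR2A.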

Measured: AC50

Sequence of Nuclear factor NF-kappa-B p105 subunit (Homo sapiens) (P19838 whole entry, looked up): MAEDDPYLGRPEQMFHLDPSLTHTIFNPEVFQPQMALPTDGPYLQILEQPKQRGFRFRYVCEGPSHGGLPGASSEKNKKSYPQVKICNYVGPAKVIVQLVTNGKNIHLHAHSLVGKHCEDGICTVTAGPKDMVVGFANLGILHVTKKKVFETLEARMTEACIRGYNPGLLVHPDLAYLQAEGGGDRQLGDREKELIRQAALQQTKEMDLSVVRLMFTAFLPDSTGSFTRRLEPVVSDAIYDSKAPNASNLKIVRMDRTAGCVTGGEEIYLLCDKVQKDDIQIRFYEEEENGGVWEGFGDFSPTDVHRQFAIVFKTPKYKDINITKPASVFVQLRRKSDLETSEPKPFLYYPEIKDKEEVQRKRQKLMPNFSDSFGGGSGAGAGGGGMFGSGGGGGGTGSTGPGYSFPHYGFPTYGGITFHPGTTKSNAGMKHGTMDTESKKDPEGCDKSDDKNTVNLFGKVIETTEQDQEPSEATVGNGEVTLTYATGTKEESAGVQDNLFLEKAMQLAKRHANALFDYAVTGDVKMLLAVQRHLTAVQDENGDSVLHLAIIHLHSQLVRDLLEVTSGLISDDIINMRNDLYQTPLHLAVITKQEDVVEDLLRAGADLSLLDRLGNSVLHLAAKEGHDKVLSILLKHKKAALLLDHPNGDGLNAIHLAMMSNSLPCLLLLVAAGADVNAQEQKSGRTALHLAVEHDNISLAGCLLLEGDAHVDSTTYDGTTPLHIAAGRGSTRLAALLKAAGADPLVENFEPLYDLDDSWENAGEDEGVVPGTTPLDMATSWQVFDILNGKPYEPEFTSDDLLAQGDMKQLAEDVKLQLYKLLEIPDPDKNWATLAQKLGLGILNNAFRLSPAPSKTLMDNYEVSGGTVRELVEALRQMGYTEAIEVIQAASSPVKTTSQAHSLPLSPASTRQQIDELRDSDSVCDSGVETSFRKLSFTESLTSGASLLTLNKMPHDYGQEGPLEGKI

O=C(O)c1cccc(Oc2ccccc2)c1
not listed: [20]
inactive: all other assays above

NC(=O)NO
active: [2] 14.3 µM
not listed: [6] | [14]
inactive: all other assays above

CC(C)c1cccc(C(C)C)c1N1C(=O)c2ccc(O)cc2C1=O
active: [1] 93 µM | [8] 88.7 µM | [10] 82.8 µM | [11] 93.6 µM | [12] 89.9 µM | [13] 50 µM | [14] 93.4 µM | [15] 76.8 µM | [19] 91.4 µM
not listed: [6] | [20]
inactive: all other assays above

Cn1c(=O)cc(Oc2ccc(F)cc2F)c2cnc(NCC(C)(C)O)nc21
active: [2] 12.6 µM | [8] 18.3 µM | [13] 22.1 µM
not listed: [14] | [16] | [20]
inactive: all other assays above

CC(=O)OCCC(C)C
not listed: [6] | [16]
inactive: all other assays above

CC(C)(O)c1coc(S(=O)(=O)NC(=O)Nc2c3c(cc4c2CCC4)CCC3)c1
active: [15] 50 µM
not listed: [5]
inactive: all other assays above
